# Laboratory results: PubChem BioAssay AID602281 (The Scripps Research Institute Molecular Screening Center, 2012)
# Values joined by “and” are separate entries in the source; they are usually repeats but may differ in a detail not shown here. Equal entries are not always repeated. About 2,900 (0.81%) of roughly 360,000 compounds were called active.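 How the source made its calls: active means inhibition above the mean inhibition across every tested compound plus 3 SD (cut at about 22% in these data); inactive means the rest.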 The entries come from a sample that favours actives as a whole. Some compounds were tested as several samples or in several runs, with calls that do not always agree.
# Molecular target: Perilipin-5 (Homo sapiens) + 1-acylglycerol-3-phosphate O-acyltransferase ABHD5 (Homo sapiens) (UniProt Q00G26+Q8WTS1)
# Sequence (Q00G26 whole entry, looked up): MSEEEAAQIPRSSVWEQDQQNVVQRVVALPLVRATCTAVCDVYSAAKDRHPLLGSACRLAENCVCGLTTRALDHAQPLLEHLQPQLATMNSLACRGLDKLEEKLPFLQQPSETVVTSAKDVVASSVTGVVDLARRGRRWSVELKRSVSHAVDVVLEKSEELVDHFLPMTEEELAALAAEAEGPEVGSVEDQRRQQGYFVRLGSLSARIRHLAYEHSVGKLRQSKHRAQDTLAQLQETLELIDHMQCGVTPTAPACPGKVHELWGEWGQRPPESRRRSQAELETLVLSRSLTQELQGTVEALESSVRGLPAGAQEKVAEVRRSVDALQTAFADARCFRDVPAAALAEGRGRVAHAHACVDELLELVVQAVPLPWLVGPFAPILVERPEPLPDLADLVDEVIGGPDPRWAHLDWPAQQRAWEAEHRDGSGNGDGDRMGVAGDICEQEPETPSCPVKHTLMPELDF
# Sequence (Q8WTS1 whole entry, looked up): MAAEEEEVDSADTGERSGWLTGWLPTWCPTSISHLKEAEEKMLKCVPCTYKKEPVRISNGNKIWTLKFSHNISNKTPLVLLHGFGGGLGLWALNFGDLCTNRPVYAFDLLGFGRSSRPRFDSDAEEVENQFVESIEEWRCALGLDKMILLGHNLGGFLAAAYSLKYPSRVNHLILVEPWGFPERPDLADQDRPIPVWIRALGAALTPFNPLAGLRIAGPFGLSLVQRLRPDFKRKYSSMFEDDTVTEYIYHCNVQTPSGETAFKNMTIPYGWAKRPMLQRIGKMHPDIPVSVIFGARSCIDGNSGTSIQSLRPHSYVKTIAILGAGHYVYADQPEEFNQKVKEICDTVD
# Experiment: blockers of ABHD5 binding to perilipin-5 – cell lysate, split luciferase complementation, luminescence, primary screen (AID 602281);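 further: 0% = DMSO only wells and the 100% control is not disclosed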
# Conditions: Split G. princeps luciferase complementation, 4 h, at 4 µM, stronger effect = higher value
row,Structure (SMILES),inhibition
1,COC(=O)COc1ccc2c(c1C)O/C(=C\c1ccco1)C2=O,14.5% (inactive)
2,Cc1ccnc(SCCn2c(N(C)Cc3ccccc3)nc3c2c(=O)n(C)c(=O)n3C)n1,-0.81% (inactive)
3,C=CCC[C@H](CCCCC)OC(=O)/C=C/[C@H](O)[C@@H](O)C[C@@H](O)CC=C,-7.52% (inactive)
4,C/C(=N/N1CCN(Cc2cccc3ccccc23)CC1)c1cccnc1,-14.4% (inactive)
5,CCCCCCN1CCN(C2CN(Cc3cn(CCCCCC)nn3)S(=O)(=O)C2)CC1 (stereo not drawn),-2.61% (inactive)
6,CSCCC(C(=O)NC(C)(C)C)n1c(-c2ccccc2)nc2ccccc21 (stereo not drawn),-13.8% (inactive)
7,Cc1nn(C)c(C)c1C(C)NC(=O)c1ccc(OC2CCN(Cc3ccccn3)CC2)cc1 (stereo not drawn),11.1% (inactive)
8,CC1(C(=O)NS(=O)(=O)c2ccc(C#N)cc2)CCN1C(=O)c1ccc(C2CCCCC2)cc1 (stereo not drawn),-0.02% (inactive)
9,CC(=O)c1ccc(N=C2SCCCN2C(=O)C2CCCCC2)cc1,-0.57% (inactive)
10,O=C(c1ccc2c(c1)C(=O)N(c1ccc(Cl)cc1)C2=O)N1CCN(c2ccccn2)CC1,0.95% (inactive)
11,O=C(CNC(=O)C12CC3CC(CC(C3)C1)C2)OCC(=O)N1CCCCC1,-6.36% (inactive)
12,COc1ccc(NC(=O)CN(C)C(=O)/C=C/c2cn(Cc3ccccc3)nc2-c2cccnc2)cc1,0.58% (inactive)
13,CC(=O)N(c1ccc2oc(=O)sc2c1)S(=O)(=O)c1ccc(C)cc1,36.7% (active)
14,CCc1ccc(C(=O)CSc2nnc(C)c(=O)[nH]2)cc1,-3.63% (inactive)
15,COc1ccc(S(=O)(=O)N2CCCCC2)cc1NC(=O)C1CC(=O)N(c2ccc3c(c2)OCCO3)C1 (stereo not drawn),12.7% (inactive)
16,COc1ccc(/C(C)=N/NC(=O)CCC(=O)Nc2ccc(Cl)cc2Cl)c(OC)c1,-4.09% (inactive)
17,O=C(Nc1nonc1-c1ccc(Cl)cc1)c1ccco1,-2.13% (inactive)
18,Cc1cc(C)c(C#N)c(SCS(=O)c2ccc(C(C)(C)C)cc2)n1 (stereo not drawn),5.68% (inactive)
19,c1ccc(CCC2=NCCn3cccc32)cc1,16.9% (inactive) and 27.5% (active)
20,CC(C)[C@H](NC(=O)c1ccc(F)cc1)C(=O)OCC(=O)NC(=O)c1cccn1C,-4.59% (inactive)
21,O=C(COC(=O)c1ccc(F)c(S(=O)(=O)N2CCOCC2)c1)NCc1ccc2c(c1)OCO2,2.94% (inactive)
22,CC(C)c1ccccc1OCC(O)CN(CC(O)COc1cccc2ccccc12)C(C)C (stereo not drawn),8.09% (inactive)

row,Structure (SMILES),inhibition
1,O=C(NC1CCN(S(=O)(=O)c2ccc(F)cc2)CC1)c1ccccc1,4.55% (inactive)
2,NC(=O)C1CCN(C(=O)CC2C(=O)NCCN2Cc2cccc(Oc3ccccc3)c2)CC1 (stereo not drawn),4.81% (inactive)
3,CC[C@]12c3[nH]c4cc(CCC(=O)N(C)C)ccc4c3CCN1C(=O)[C@@H](CC(=O)NCCCN(C)C)C[C@@H]2C(=O)N1CCN(C(=O)c2ccco2)CC1,-4.19% (inactive)
4,COc1ccc(NC(=O)ON=C2c3ccccc3-c3ccccc32)cc1,-4.58% (inactive)
5,CCc1nnc(NC(=O)C2CC(=O)N(c3ccc4c(c3)OCCO4)C2)s1 (stereo not drawn),-9.44% (inactive)
6,O=NN(CCCl)C(=O)NCCc1cccc[n+]1[O-],1.74% (inactive)
7,O=C(c1cc2sccc2n1Cc1ccc(F)cc1)N1CCc2ccccc21,-4.45% (inactive)
8,CCCCCNC(=O)C(c1ccc(OC)cc1)n1c(=O)c(-c2ccccc2)nc2ccccc21 (stereo not drawn),1.61% (inactive)
9,CCCCCNC(=O)C1C(=O)Nc2ccccc2C(=O)N1C(C)(C)C (stereo not drawn),4.37% (inactive)
10,CC(C)(C)NC(=O)C(CCc1ccccc1)n1c(=O)c(-c2ccccc2)nc2ccccc21 (stereo not drawn),22.9% (active)
11,O=C(c1cccnc1)N(c1cc2sc(=O)oc2c2ccccc12)S(=O)(=O)c1ccccc1,55.9% (active)
12,CC[C@H](C)C(=O)N[C@H]1CCCN1C(=O)/C=C/c1ccccc1,1.82% (inactive)
13,COc1ccccc1CN(C)c1nnnn1-c1ccccc1,-3.16% (inactive)
14,COC(C[C@@H](O)[C@H](C)[C@H](O)COCc1ccccc1)OC,-4.38% (inactive)
15,CN(CC(=O)NCCc1ccccc1)S(=O)(=O)c1cnc[nH]1,1.21% (inactive)
16,CCCCCCNC(=O)O[C@H]1CN(C(=O)OC(C)C)N(C(=O)OC(C)C)[C@@H]2CN(S(=O)(=O)c3ccc(C)cc3)C[C@]12O,-9.24% (inactive)
17,C=CCNCCCCOc1ccccc1,-2.87% (inactive)
18,O=C(COc1nsnc1N1CCOCC1)Nc1ccccc1Cl,0.63% (inactive)
19,O=C(CSc1nnc(-c2cccnc2)n1Cc1ccco1)c1ccc(Cl)cc1,22.5% (active)
20,Cc1ccc(CS(=O)(=O)CCC(=O)NC2CC2)cc1,0.91% (inactive)
21,Cc1ccc(SC(CC(=O)c2ccc(C(C)(C)C)cc2)C(=O)O)cc1 (stereo not drawn),84.9% (active)
22,O=C(C1CCCO1)N1CCN(C(=O)C23CC4CC(CC(C4)C2)C3)CC1 (stereo not drawn),0.93% (inactive)

row,Structure (SMILES),inhibition
1,O=C(NCc1ccccn1)c1c(O)c2c([nH]c1=O)CCCC2,3.03% (inactive)
2,CCCC/C(C)=N/NC(=O)NC1CCCCC1,-3.36% (inactive)
3,CC(=O)Oc1ccc(N(C(C)=O)S(=O)(=O)c2ccc3ccccc3c2)cc1Br,6.52% (inactive)
4,Cc1cccc(CN2CCN(C3CN(Cc4cn(Cc5ccccc5F)nn4)S(=O)(=O)C3)CC2)c1 (stereo not drawn),5.46% (inactive)
5,Cc1ccc(SC(C)C(=O)NCc2ccc(F)cc2)cc1 (stereo not drawn),-1.06% (inactive)
6,C[C@H](NC(=O)c1[nH]cnc1C(=O)Nc1nccs1)c1ccccc1,1.59% (inactive)
7,O=C1C=CC(=O)N1c1ccc(N2CCCCC2)cc1,29% (active)
8,COc1ccc(/C=C/C(=O)c2cc(Br)ccc(=O)c2O)cc1,22.1% (active)
9,O=C(NNc1c2ccccc2nc2ccccc12)c1cc2ccccc2cc1O,26.3% (active)
10,COC(C[C@@H]1O[C@@H]1C(=O)[C@H](C)OCc1ccccc1)OC,-0.78% (inactive)
11,O=C(Cc1ccccn1)c1ccc(O)cc1O,-1.78% (inactive)
12,O=C(O)c1cc2ccccc2c(=O)s1,10.5% (inactive)
13,CCS(=O)(=O)Nc1ccc(C2=NN(S(=O)(=O)c3ccc(F)cc3)C(c3ccco3)C2)cc1 (stereo not drawn),29.4% (active)
14,O=C(Cn1nc(CNc2ccc(Cl)cc2)[n+]2c1CCCCC2)c1ccc(Cl)cc1,28.2% (active)
15,C[C@H](NC(=O)C1CC(=O)N(c2ccc3c(c2)OCO3)C1)C(=O)NCc1ccco1 (stereo partly drawn),10.8% (inactive)
16,CN(CC(=O)Nc1cccc2c1CCCC2)S(=O)(=O)c1ccc(Cl)cc1,4.76% (inactive)
17,O=C1c2cccnc2C(Nc2ccc(S(=O)(=O)N3CCCCCC3)cc2)N1Cc1ccccc1 (stereo not drawn),-3.06% (inactive)
18,COc1cc(N2C(=O)c3ccccc3C2=O)c(Cl)cc1C(=O)OCC(=O)N1CCOCC1,-1.51% (inactive)
19,CN(CC(=O)Nc1ccc(F)cc1)CC(=O)Nc1ccc(Cl)c(S(=O)(=O)N2CCOCC2)c1,5.71% (inactive)
20,CCN(C(=O)c1ccc(Br)cc1)c1ccccc1,0.98% (inactive)
21,Cc1cc(C)c(NC(=O)C[N+](C)(C)CC(O)COc2cccc3ccccc23)c(C)c1 (stereo not drawn),33% (active)
22,CCCCN(CC)CCCNC(=O)c1ccc(CSc2nc3ccncc3[nH]2)cc1,-1.26% (inactive)

row,Structure (SMILES),inhibition
1,Cc1ccc(C(=O)CSc2nc3ccccc3c(=O)n2N)o1,-5.64% (inactive)
2,COc1ccc(-c2nnc3n2CCCCC3)cc1,2.02% (inactive)
3,C[C@@H](CN1CCC[C@H]1CN1C(N)=NC[C@@H]1Cc1ccccc1)N1C[C@@H](Cc2ccccc2)N(CCCC2CCCC2)C1=N,34.8% (active)
4,O=C(Cc1ccccc1)N1CCN(S(=O)(=O)c2ccc([N+](=O)[O-])cc2)CC1,1.18% (inactive)
5,O=C(Cn1cnc2c(nnn2-c2ccccc2)c1=O)N1CCC(Cc2ccccc2)CC1,7.96% (inactive)
6,Cc1ccc(Cn2c(C)nc3c(c2=O)c2nc4ccccc4nc2n3Cc2ccco2)cc1,65.3% (active)
7,COc1ccc(C2OC(=O)CC2C(=O)NC(C)C)cc1 (stereo not drawn),-1.02% (inactive)
8,COc1ccc(C(C(=O)NCc2ccccc2)n2c(=O)c(-c3ccccc3)nc3ccccc32)cc1 (stereo not drawn),18.6% (inactive)
9,O=c1[nH][nH]c2c1[C@H](c1ccc(Cl)cc1)O[C@H](CCc1ccccc1)C2,29.6% (active)
10,COc1ccc(NC(=O)C2=C(C)NC(=O)NC2c2ccccc2[N+](=O)[O-])cc1 (stereo not drawn),-1.09% (inactive)
11,COCCCNC(NC(=O)c1ccc(C)cc1)C(Cl)(Cl)Cl (stereo not drawn),-2.85% (inactive)
12,Cc1ccc(S(=O)(=O)N(C)C)cc1NC(=O)c1ccccc1Br,-0.6% (inactive)
13,O=C(NCc1cccc(Cl)c1)C1=CC=CN2CCS(=O)(=O)N=C12,-4.23% (inactive)
14,Cc1ccn2c(=O)nc(SCC(=O)NCc3ccc4c(c3)OCO4)nc2c1,-8.67% (inactive)
15,Cc1cc2c(cc1S(=O)(=O)NCc1ccc(Cl)cc1)OCC(=O)N2,5.73% (inactive)
16,COc1ccc(C2OC(CCc3ccccc3)Cc3[nH]c(=S)[nH]c(=O)c32)cc1 (stereo not drawn),-6.49% (inactive)
17,O=C(/C=C/c1ccc(OCc2c(F)cccc2Cl)cc1)N1CCOCC1,-6.95% (inactive)
18,CN1CCC[C@@H]1CCO[C@](C)(c1ccccc1)c1ccc(Cl)cc1,24.5% (active)
19,CCN(C(=O)COC(=O)c1cc(NS(=O)(=O)c2ccc(Cl)c([N+](=O)[O-])c2)ccc1O)C1CCCCC1,-3.6% (inactive)
20,COc1ccc(NC(=O)C(c2ccncc2)n2c(=O)c(-c3cc4ccccc4[nH]3)nc3ccccc32)cc1 (stereo not drawn),-4.13% (inactive)
21,O=C(Nc1ccccc1Cl)/C(Cl)=C(\Cl)S(=O)c1ccccc1 (stereo not drawn),81.7% (active)
22,CC(=O)c1ccc(N2CCN(S(=O)(=O)c3c(C)[nH]c(=O)[nH]c3=O)CC2)cc1,1.36% (inactive)
